# An excerpt weighted towards active compounds, which were near 4.2% of everything screened.
# Hsp90 Hop PPI = changes Hsp90-Hop TPR2A binding signal, up or down; AID 595; AlphaScreen TPR2A-His6 binding biotin-Hsp90 C-terminal peptide; Potency, µM (titrated, usually from 57 µM), without a hit: top-dose activity change, negative = inhibition; 71,000 compounds, 0.44% hits; active = well fitted curve in either direction with a large enough effect; inconclusive = small, poorly fitted or top-dose-only effect, or another doubt; also: potency is read from the fitted curve at half-maximal effect; % is scaled to controls: 0 for no effect and ±100 for the full control effect
# Tau fil binding = tau filament binding; P10636; recombinant tau filaments, thioflavin S fluorescence, 15 h; filaments grown with octadecylsulfate alongside compound; Potency, µM (titrated, usually from 57.1 µM), inactives show at the top dose activity change, negative = inhibition; 71,000 compounds, 2% hits;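 also: potency is read from the fitted curve at half-maximal effect; % is scaled to controls: 0 for no effect and ±100 for the full control effect; actives lower thioflavin S fluorescence by blocking filaments or displacing dye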
# Target sequence (P10636 whole entry, looked up): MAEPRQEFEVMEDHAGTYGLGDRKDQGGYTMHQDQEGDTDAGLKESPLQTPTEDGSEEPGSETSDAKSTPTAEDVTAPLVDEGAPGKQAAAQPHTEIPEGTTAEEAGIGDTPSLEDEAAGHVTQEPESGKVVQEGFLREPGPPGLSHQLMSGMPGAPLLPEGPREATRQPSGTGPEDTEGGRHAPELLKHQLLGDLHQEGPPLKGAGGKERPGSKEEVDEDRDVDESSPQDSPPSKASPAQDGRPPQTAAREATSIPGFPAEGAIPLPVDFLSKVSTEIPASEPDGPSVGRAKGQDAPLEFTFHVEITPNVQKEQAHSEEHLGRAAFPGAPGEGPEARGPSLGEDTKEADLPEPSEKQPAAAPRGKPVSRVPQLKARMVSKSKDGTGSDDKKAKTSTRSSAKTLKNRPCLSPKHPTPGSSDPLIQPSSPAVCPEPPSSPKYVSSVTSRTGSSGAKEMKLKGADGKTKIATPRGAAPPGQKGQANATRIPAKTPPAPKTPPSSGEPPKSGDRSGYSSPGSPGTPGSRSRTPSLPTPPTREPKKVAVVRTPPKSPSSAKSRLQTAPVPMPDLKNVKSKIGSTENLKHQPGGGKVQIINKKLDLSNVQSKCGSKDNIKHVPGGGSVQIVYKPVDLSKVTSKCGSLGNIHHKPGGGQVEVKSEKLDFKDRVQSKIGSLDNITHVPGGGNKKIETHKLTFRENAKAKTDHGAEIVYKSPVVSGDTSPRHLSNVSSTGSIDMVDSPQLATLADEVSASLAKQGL
#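 Assay mix: 1 uM His-tagged tau, 30 uM sodium octadecylsulfate, thioflavine S dye in HEPES/NaCl/DTT buffer. Compound is added prior to the inducer. Fluorescence after 15 h at 37 C.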
# DNA Pol III inh = blocks replication by bacterial DNA polymerase III holoenzyme; reconstituted DNA polymerase III holoenzyme replication, biochemical; Potency, µM (series often up to 57.1 µM), for the others: at the top dose activity change, negative = inhibition; 71,000 compounds, 0.25% hits; AID 603; also: potency is read from the fitted curve at half-maximal effect; % is scaled to controls: 0 for no effect and ±100 for the full control effect
#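 Reconstituted *E. coli* holoenzyme (0.35 nM Pol III, 1 nM beta, 154 nM SSB, 2 nM primase) was preincubated with compound for 15 min at RT. Synthesis on 1.4 nM ssM13Gori ran 35 min, then was stopped with PicoGreen/EDTA and read as dsDNA fluorescence.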
# TsaE inh = displaces an ADP probe from E. coli YjeE (TsaE); P0AF67; Potency, µM; 71,000 compounds, 0.05% hits; purified YjeE enzyme, qHTS inhibition assay
#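 Fluorescence polarization of a BODIPY Texas Red–ADP probe (2 uM) bound to purified YjeE (10 uM) was read after 15 min room-temperature incubation with compounds. Loss of polarization marks inhibitors; ADP serves as titrated control.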
# ERK AVP inh = vasopressin-driven ERK pathway inhibition; HEK293-V1b, vasopressin-stimulated pERK AlphaScreen; Potency, µM (titrated, usually from 57.5 µM), for the others: at the highest dose activity, negative = inhibition, actives largely listed as inhibitors; 72,000 compounds, 0.99% hits; AID 995; also: potency is read from the fitted curve at half-maximal effect; % is scaled to controls: 0 for no effect and ±100 for the full control effect; nearly all actives have a fitted effect of over 55% in size
#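 Phosphorylated ERK1/2 detected via AlphaScreen bead proximity in lysates of V1b-expressing HEK293 cells given 25 nM vasopressin for 5 min after 30 min compound exposure (37 °C). AC50 from Hill equation; basal DMSO 0%, vasopressin 100%.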
# ALOX15 inhib = 15-hLO (ALOX15) enzyme inhibition | P16050 | purified 15hLO-1, xylenol orange hydroperoxide absorbance | Potency, µM (series often up to 57.1 µM), without a hit: at the top dose activity change, negative = inhibition, hits mostly inhibitors | 74,000 compounds, 1.4% hits | AID 887; also: potency is read from the fitted curve at half-maximal effect; % is scaled to controls: 0 for no effect and ±100 for the full control effect; nearly all actives have a fitted effect of over 55% in size
#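 Purified human 15hLO-1 (40 nM final) in 25 mM Hepes pH 7.5, 0.01% Triton X-100 was preincubated with compound 15 min at room temperature, then reacted 6 min with 50 uM arachidonic acid; hydroperoxide detected by Fe-XO, 573/405 nm absorbance ratio.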
# * = called active by the depositor; i = inactive; ? = inconclusive; / = no result shown; ! = not active in a repeat; [ ] = remark or other dose. Unless noted, calls follow the shape of the dose curve; as a rule, active = well fitted curve in the direction sought with a large enough effect; inconclusive = small, poorly fitted or top-dose-only effect, or another doubt; inactive = no such curve, though single readings can be large; an effect the other way counts as inactive or inconclusive.
SMILES,Hsp90 Hop PPI,Tau fil binding,DNA Pol III inh,TsaE inh,ERK AVP inh,ALOX15 inhib
CCOC(=O)/C(C#N)=C1/CCCCCN1C,0.6%,0.1%,2.1%,i,-9.9%,-0.4%
Oc1ccc(Nc2nc(NCC3CCCO3)c3ccccc3n2)cc1 (stereo not drawn),-6.5%,44.1%,?,i,12.6µM*,?
CN1CCN(c2ncc3nc(-c4cc(F)cc(F)c4)c(=O)n(C4CC4)c3n2)CC1,?,15.8µM*,-8.3%,i,?,-1.9%
CN(C)C(=O)N1CCC(C(=O)NCc2ccc(F)cc2)CC1,-0.1%,5.1%,8.9%,i,-13.9%,6.8%
O=C(Nc1ccccc1)c1ccc2nc(-c3ccco3)c(-c3ccco3)nc2c1,-28.8%,0.631µM*,-10.0%,i,?,6.31µM*
CCOC(=O)C1=C(N)n2c(s/c(=C\c3ccco3)c2=O)=C(C(=O)OCC)C1c1ccco1 (stereo not drawn),-21.2%,15.8µM*,0.2%,i,?,-23.0%
Oc1ccc(N2CCN(C(c3cccs3)c3nnnn3CCc3ccccc3)CC2)cc1 (stereo not drawn),?,-6.1%,-2.3%,i,19.3%,3.16µM*
CCOc1ccc(OCc2ccc(C(=O)NCC3CCCO3)o2)cc1 (stereo not drawn),-2.0%,9.1%,-1.5%,i,-9.4%,2.7%
O=C(CSCc1ccc(Cl)cc1)c1ccco1,24.7%,?,-7.5%,i,?,31.6µM*
Cc1noc(NS(=O)(=O)c2ccc(NC(=O)COc3ccc(Cl)cc3Cl)cc2)c1C,-9.3%[11 µM],21.9%[11.4 µM],-4.8%[11.4 µM],i,2.51µM*,?
Oc1ccc(N2CCN(c3ncnc4sc5c(c34)CCC5)CC2)cc1,-18.7%,-19.3%,-5.7%,i,?,3.16µM*
CCc1nnc(NC(=O)CSc2nnc(-c3ccc(O)cc3)n2-c2ccccc2)s1,-0.1%,-9.5%,0.3%,i,-19.7%,2.1%
O=C(Cn1nnc(-c2ccccc2F)n1)Nc1cccc2ncccc12,-2.0%,-17.7%,-0.3%,i,20.9%,-9.5%
CCN(CC)c1ccc2c(c1)CCCN2,15.8µM*,25.1µM*,-5.0%,i,-27.2%,?
Cc1ccc(CSC2=Nc3ccccc3C3=NC(CCC(=O)NCc4ccco4)C(=O)N23)cc1 (stereo not drawn),-10.0%,-12.4%,-1.9%,i,26.9%,?
COc1ccc(CNC2CCCCC2C)c(OC)c1 (stereo not drawn),-1.0%,-14.7%,-3.6%,i,-8.1%,2.4%
CCN=c1scc(-c2ccc3c(c2)NC(=O)CO3)n1N=C1CCCC1,?,12.6µM*,2.1%,i,?,-19.1%
COc1ccc(-c2noc(CSc3nnc(-c4ccncc4)n3-c3ccc(F)cc3)n2)cc1OC,-4.8%,26.3%,-2.8%,i,25.1µM*,7.9%
N[C@@H]1[C@@H]2[C@@H]3C[C@H]4N(CC[C@@]14C(=O)C(=O)O)CC3=CCO[C@@H]2CC(=O)O,-0.4%[11 µM],15.7%[11.4 µM],-9.8%[11.4 µM],i,-11.1%[11.5 µM],2.3%[11.4 µM]
CCOC(=O)c1c(NC(=O)CSc2nnc(-c3ccc(OC)cc3)o2)sc2c1CCC2,1.9%,16.9%,-2.4%,i,10.4%,-18.7%
Cc1cccc(-n2cnc3c(c2=O)c2nc4ccccc4nc2n3Cc2ccco2)c1,-5.8%,12.6µM*,-4.1%,i,-22.6%,-28.1%
CCOC(=O)C1CCCN(c2ncnc3c2oc2ccccc23)C1 (stereo not drawn),-2.0%,21.8%,-4.9%,i,25.1µM*,-0.8%
CC1=NN(c2ccccc2)C(=O)[C@@H]1N=Nc1ccc(S(N)(=O)=O)cc1,-11.6%[11 µM],3.98µM*,-11.4%[11.4 µM],i,3.8%[11.5 µM],3.9%[11.4 µM]
CC(C)Cn1cnc2c(SCc3ccc(Cl)cc3Cl)nc(N)nc21,-1.7%[11 µM],-14.6%[11.4 µM],-8.7%[11.4 µM],i,12.4%[11.5 µM],-8.7%[11.4 µM]
CC1(C)NC(=O)N(CC(O)CN2CCOCC2)C1=O (stereo not drawn),-2.3%,2.6%,-1.2%,i,-6.3%,3.2%
SMILES,Hsp90 Hop PPI,Tau fil binding,DNA Pol III inh,TsaE inh,ERK AVP inh,ALOX15 inhib
CNC(=O)c1cc2cc(OC)ccc2n1CCN(C)C,-6.4%,-4.1%,-2.4%,i,-2.4%,-29.1%
CC(C)(C)OC(=O)N1CCC(C(=O)N2CCCCCC2)CC1,/,/,/,/,/,-1.0%
CCOC(=O)CSc1nc2ccc(N3CCOCC3)cc2c(=O)n1Cc1ccc2c(c1)OCO2,?,-26.7%,-13.6%,i,-9.0%,20µM*
Cc1cccc(C)c1N1CCN(S(=O)(=O)c2ccc(F)cc2)CC1,18.3%,-22.4%,-1.5%,i,57.2%,-6.5%
c1ccc(Nc2ncnc3c2oc2ccccc23)cc1,1.8%,24.0%,-4.4%,i,-19.3%,-21.9%
Cc1nn(C)c(C)c1NC(=O)CN1CCC(O)(c2ccc3c(c2)OCO3)CC1,-5.0%,-2.2%,1.6%,i,-12.0%,-4.5%
CC(C)C1CC(=O)NC(SCC(=O)Nc2ccc(Br)cc2)=C1C#N (stereo not drawn),-7.2%,34.5%,0.6%,i,-14.1%,-8.1%
O=C(O)CCc1ccc(-c2ccc(F)cc2)n1CC(=O)O,?,-4.9%,-11.4%,i,17.3%,?
Cc1ccc(S(=O)(=O)N2CCCC2C(=O)OCC(=O)Nc2ccc3c(c2)OCO3)cc1 (stereo not drawn),-2.6%,-9.6%,2.0%,i,3.6%,-0.8%
CCC(C(N)=O)c1ccccc1 (stereo not drawn),/,/,/,/,-2.9%,3.3%
C=C(C)CSC1=C(C#N)C(c2ccccc2Cl)CC(=O)N1 (stereo not drawn),-2.6%,-6.0%,-2.9%,i,20µM*,15.8µM*
N#Cc1cn(CCOc2ccccc2F)c2ccccc12,25.9%,2.9%,3.2%,i,-21.3%,-10.5%
O=C1CCCC2=C1C(c1cccc(Br)c1)n1nc(-c3ccco3)nc1N2 (stereo not drawn),-5.6%,59.5%,-1.4%,i,-21.6%,-6.8%
O=S1(=O)N[C@H]2CC[C@@H]3NS(=O)(=O)N[C@H]4CC[C@H](N1)N4S(=O)(=O)N23,-3.4%[11 µM],3.16µM*,-6.8%[11.4 µM],i,-25.3%[11.5 µM],2.2%[11.4 µM]
COc1ccccc1-c1nccc(NCc2cnc(C)cn2)n1,-8.4%,4.5%,-6.1%,i,-9.9%,15.8µM*
O=C(Nc1nc(-c2ccccc2)cs1)c1cccs1,4.7%,27.3%,2.2%,i,15.8µM*,12.6µM*
c1ccc2c(c1)Cc1cc3cc4c(cc3nc1-2)OCO4,13.9%,13.2%,-21.0%,i,25.1µM*,/
O=c1c(O)cccc2cc(O)c(O)c(O)c12,/,/,/,/,?,3.98µM*
CCCCCCCCCCCCCCCC(=O)NCCc1ccc(O)c(O)c1,/,/,/,/,2.2%,-4.8%
CCN(CC)CCN1C(=O)c2oc3ccccc3c(=O)c2C1c1cccc(Br)c1 (stereo not drawn),-6.8%,25.1µM*,-2.7%,i,-7.9%,2.8%

# High-throughput results (PubChem)
